Experimental data published in PubChem BioAssay.
The source made the active and inactive calls. Unless noted, no rule for the calls is given here.

Experiments:
[1] = tested on: Wnt5a (protein binding on small-molecule microarray); assay: Wnt5a binders on small-molecule microarray, primary screen, biophysical, 635/667 nm fluorescence (AID 1142); conditions: 635 nm fluorescence, higher = more signal;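 also: fluorescence read at 667 nm with signal to noise per printed feature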
[2] = cell viability in Huh7 cells, primary screen, cytotoxicity control for HCV replication inhibitor project, CellTiter-Glo luminescence, basal, 48 h (AID 1143); conditions: Huh7 HCV replicon, higher = more signal, called active from +8 up or from −8 down;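 also: Huh7 hepatoma cells carrying a hepatitis C replication reporter with no stimulus; test concentration not given here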
[3] = P. aeruginosa biofilm formation inhibitors, primary screen, PAO1 strain, BacTiter-Glo luminescence, LB-PBS (AID 1144); conditions: 12 h, higher = more signal
[4] = CREB reporter modulators without forskolin, primary screen, cell-based, PC12, CRE-LacZ reporter, unstimulated (AID 1145); conditions: no forskolin, luminescence, 4.5 h, higher = more signal, called active from +8 up or from −8 down
[5] = CREB reporter modulators under forskolin, primary screen, cell-based, PC12, CRE-LacZ reporter, forskolin-stimulated (AID 1146); conditions: luminescence, 4.5 h, higher = more signal, called active from +8 up or from −8 down;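 also: PC12 cells with 6xCRE LacZ reporter stimulated by forskolin 10 µM; beta-galactosidase reporter signal reflecting CREB driven transcription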
[6] = target: Streptavidin (Streptomyces avidinii) (UniProt P22629); assay: streptavidin binders on small-molecule microarray, primary screen, artefact control for SMM compound annotation, biophysical, 635/667 nm fluorescence (AID 1147); conditions: streptavidin binding, higher = more signal;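 also: signal reflects streptavidin binding to arrayed compounds as a control protein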
[7] = small-molecule binders of probe aInhba, primary screen, biochemical, small-molecule microarray, 635/667 nm fluorescence (AID 1148); conditions: higher = more signal;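 also: score merges 667nm spot fluorescence with signal-to-noise for antibody binding to printed compounds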
[8] = target: Torsin-1A (Homo sapiens) (UniProt O14656); assay: torsin A binders from cell lysate, primary screen, small-molecule microarray, wild-type, 635/667 nm (AID 1149); conditions: COS7 hTOR1A-WT lysate, 635 nm fluorescence, higher = more signal
[9] = target: Torsin-1A (Homo sapiens) (UniProt O14656); assay: small-molecule binders of mutant TOR1A in lysate, primary screen, cell lysate, small-molecule microarray, COS7 lysate, 635/667 nm fluorescence (AID 1150); conditions: COS7 hTOR1A mutant lysate, 635 nm fluorescence, higher = more signal;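 also: score pools 667 nm emission and signal to noise measuring lysate protein binding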
[10] = tested on: Sonic hedgehog protein (Shh); assay: small-molecule binders of Shh protein, primary screen, biochemical, small-molecule microarray, 635/667 nm fluorescence (AID 1151); conditions: small-molecule microarray binding, 635 nm fluorescence; higher = more signal;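 also: Shh protein binding to compounds spotted on small-molecule microarray slides; score combines spot fluorescence intensity with signal-to-noise across triplicate slides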

Sequence of Streptavidin (Streptomyces avidinii) (P22629 whole entry, looked up): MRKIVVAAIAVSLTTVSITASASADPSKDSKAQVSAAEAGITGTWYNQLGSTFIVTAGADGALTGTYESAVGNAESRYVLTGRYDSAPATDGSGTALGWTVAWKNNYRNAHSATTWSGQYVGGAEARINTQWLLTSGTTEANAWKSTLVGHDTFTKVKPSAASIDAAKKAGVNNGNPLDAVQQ
Sequence of Torsin-1A (Homo sapiens) (O14656 whole entry, looked up): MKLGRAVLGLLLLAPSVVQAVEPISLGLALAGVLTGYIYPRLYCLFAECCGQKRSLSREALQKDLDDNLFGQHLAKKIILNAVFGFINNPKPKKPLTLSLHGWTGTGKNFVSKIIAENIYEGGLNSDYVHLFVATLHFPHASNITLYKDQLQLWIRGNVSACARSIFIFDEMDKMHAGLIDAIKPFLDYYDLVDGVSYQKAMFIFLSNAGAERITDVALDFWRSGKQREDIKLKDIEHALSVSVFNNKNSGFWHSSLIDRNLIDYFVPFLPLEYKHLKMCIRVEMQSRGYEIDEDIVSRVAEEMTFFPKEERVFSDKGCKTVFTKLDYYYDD

| SMILES | composite z-score [1] | z-score [2] | z-score [3] | z-score [4] | z-score [5] | composite z-score [6] | composite z-score [7] | composite z-score [8] | composite z-score [9] | composite z-score [10] |
| --- | --- | --- | --- | --- | --- | --- | --- | --- | --- | --- |
| C[C@]1(C(=O)O)c2ccccc2C(=O)N(Cc2ccccc2)[C@H]1c1ccc(CO)cc1 | -0.326 | -1.25 (inactive) | 0.461 (inactive) | 0.001 (inactive) | -0.301 (inactive) | -0.867 | -0.176 | -1.06 | -0.224 | -1.98 |
| C=C1C2CC3C(=C4C(CO[C@@H]4[C@H]4CCCN4S(=O)(=O)c4ccccc4[N+](=O)[O-])C4C(=O)N(C)C(=O)C34)CC2C(=O)N1C (stereo not given in full) | -0.0541 | 0.985 (inactive) | 0.283 (inactive) | 3.21 (inactive) | 0.769 (inactive) | -0.207 | -0.101 | 0.942 | 0.107 | 0.832 |
| O=C1O[C@H](c2ccccc2)[C@H](c2ccccc2)N2[C@H]1[C@@H](C(=O)O)[C@]1(C(=O)Nc3ccccc31)[C@H]2c1ccc(O)cc1 | 0.251 | 0.0915 (inactive) | -0.0265 (inactive) | -0.0566 (inactive) | -0.763 (inactive) | -0.516 | -0.0418 | 0.109 | 1.45 | -0.429 |
| COc1ccccc1CN1C(=O)c2ccccc2[C@@H](C(=O)NC(C)C)[C@@H]1c1ccc(CO)cc1 | 0.428 | -0.486 (inactive) | 0.464 (inactive) | -0.735 (inactive) | -0.784 (inactive) | 0.131 | 0.46 | -0.0764 | 0.0096 | 1.84 |
| C=CCOC(=O)[C@H]1[C@@H]2C(=O)O[C@@H](c3ccccc3)[C@@H](c3ccccc3)N2[C@@H](c2ccc(OCCOC(=O)[C@H]3C[C@H]4C(=O)N[C@@H](CCCC[N+](C)(C)C)C(=O)N4[C@H]3c3cccc(OCCO)c3)cc2)[C@]12C(=O)Nc1ccc(I)cc12 | 0.419 | -0.587 (inactive) | -1.08 (inactive) | 0.415 (inactive) | -0.0044 (inactive) | -0.0117 | -0.13 | 0.485 | 0.29 | 1.03 |
| CC(C)(C)OC(=O)CC[C@]1(C(=O)O)N=C(c2ccc(OCCCO)cc2)O[C@H]1c1ccccc1 | -0.221 | -1.48 (inactive) | -0.278 (inactive) | -0.986 (inactive) | -0.72 (inactive) | 0.235 | -0.102 | -0.272 | 0.113 | -0.899 |
| COC(=O)C(CC#Cc1ccc2c(c1)[C@]1(C(=O)N2)[C@H](C(=O)O)[C@H]2C(=O)O[C@H](c3ccccc3)[C@H](c3ccccc3)N2[C@@H]1c1ccccc1OCCO)C(=O)OC | 0.193 | -1.66 (inactive) | -0.292 (inactive) | 0.899 (inactive) | 2.92 (inactive) | 0.678 | 0.36 | 1.04 | 0.829 | 1.41 |
| CC=CC(O)C1C=CC2C(=O)N(c3ccccc3)C(=O)C2N1Nc1ccc([N+](=O)[O-])cc1 (stereo not given) | -0.0454 | 0.612 (inactive) | 0.698 (inactive) | -0.415 (inactive) | 0.0268 (inactive) | 0.395 | -0.162 | 0.463 | -0.213 | 0.224 |
| CCCC[C@@H]1C[C@H]1[C@@H](NC(=O)c1ccccc1)c1ccc(Cl)cc1 | -0.546 | -2.6 (inactive) | 0.173 (inactive) | 0.197 (inactive) | 0.699 (inactive) | -1.33 | -0.322 | 4.37 | -0.539 | -1.34 |
| O=C1NCC(=O)N2[C@@H]1C[C@@H](C(=O)O)[C@H]2c1ccc(O)cc1 | 0.27 | -0.286 (inactive) | -0.611 (inactive) | 0.0084 (inactive) | 0.622 (inactive) | 0.237 | 0.0104 | 1.13 | 2.29 | 2.01 |
| CN1C(=O)C2C=CC(C(O)Cc3ccccc3)N(N(c3ccccc3)c3ccccc3)C2C1=O (stereo not given) | 0.0159 | 0.443 (inactive) | -0.597 (inactive) | 0.264 (inactive) | 0.6 (inactive) | 2.18 | 0.191 | 0.0867 | 0.25 | -0.572 |
| COc1ccc([Si](C)(C)[C@H]2[C@H](CCn3cc([C@H](O)c4ccccc4)nn3)O[C@@]3(C(=O)N(Cc4cccc(N5C(=O)c6cccc7cccc5c67)c4)c4ccccc43)[C@@H]2C)cc1 | -0.302 | -3.31 (inactive) | 0.789 (inactive) | -0.142 (inactive) | 1.01 (inactive) | -0.713 | -0.176 | -0.601 | -0.437 | -0.0819 |
| CN(C)CCCNC(=O)[C@@H]1c2ccccc2C(=O)N(Cc2ccc(OC(F)(F)F)cc2)[C@H]1c1ccc(CO)cc1 | 0.0246 | -1.35 (inactive) | -1.42 (inactive) | -0.114 (inactive) | 0.77 (inactive) | 0.121 | -0.128 | -0.116 | 0.151 | 2.18 |
| C=CCOC(=O)[C@@H]1[C@H]2C(=O)O[C@H](c3ccccc3)[C@H](c3ccccc3)N2[C@H](c2ccc(OCCOC(=O)[C@H]3C[C@H]4C(=O)N[C@@H](CCCC[N+](C)(C)C)C(=O)N4[C@H]3c3ccc(O)cc3)cc2)[C@@]12C(=O)Nc1ccc(I)cc12 | 0.568 | -0.449 (inactive) | -0.0678 (inactive) | 0.277 (inactive) | -0.391 (inactive) | 0.0658 | 0.0982 | 0.636 | 0.644 | 2.15 |
| COC(=O)[C@@]1(Cc2ccc(F)cc2)[C@H]2c3cc(C(=O)N4CCCC4)n(CCc4c[nH]c5ccc(OC)cc45)c3C[C@H]2CN1C(=O)c1ccccc1 | 1.51 | -4.66 (inactive) | -0.23 (inactive) | 0.0041 (inactive) | -0.556 (inactive) | 1.53 | 1.62 | 0.844 | 0.736 | 0.0332 |
| COC(=O)C1(Cc2ccccc2)C=C2C(=C(C(C)C)C(=O)C2C)CN1 (stereo not given) | 0.131 | -0.576 (inactive) | 0.429 (inactive) | 0.59 (inactive) | -0.173 (inactive) | -0.333 | 0.147 | 0.334 | 0.707 | -0.45 |
| CCCc1cccc(=O)o1 | 0.0303 | -1.62 (inactive) | -0.848 (inactive) | -0.574 (inactive) | 0.646 (inactive) | 0.216 | -0.128 | 1.08 | 0.5 | 0.542 |
| CO[C@H]1O[C@H](CO)[C@@H](OC(=O)c2ccc(Br)cc2)[C@@H]2OC(=O)[C@@H](Cc3ccc4ccccc4c3)C/C=C/C[C@H](Cc3ccc4ccccc4c3)C(=O)O[C@@H]12 | 0.18 | -2.88 (inactive) | 0.4 (inactive) | 0.139 (inactive) | -0.433 (inactive) | 0.48 | -0.103 | 0.0121 | 0.625 | -0.219 |
